Source: PubChem
In the library only some 8% were active in any assay of this set; here they are far more common.
KB-3-1 cytotox: KB-3-1 parental cell cytotoxicity. hit rate 1.4% among 400,000. KB-3-1 viability, CellTiter-Glo ATP luminescence, 72 h. Potency, µM (series often up to 46.1 µM), actives largely listed as cytotoxic; also: % is scaled to controls: 0 for no effect and ±100 for the full control effect; nearly all actives have a fitted effect of over 60% in size
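Cytotoxicity measured as CellTiter-Glo luminescence after 72 h at 37 C. Compound titrations were pinned onto drug-naive KB-3-1 parental adenocarcinoma cells grown in DMEM with 10% FBS, and normalized data fitted to concentration-response curves.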
HT1080NT lethal: kills 2HG-producing HT-1080-NT fibrosarcoma cells; HT-1080-NT fibrosarcoma viability, CellTiter-Glo ATP luminescence, 48 h; hit rate 1.6% among 360,000; Potency, µM (titrated, usually from 46.1 µM), inactives show at the top dose activity, negative = less viability, actives largely listed as cytotoxic; AID 686970;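 also: NT is the 2HG producing partner of a matched IDH1 knockdown line; 0% = DMSO-treated cells and -100% = media-only wells without cells; nearly all actives have a fitted effect of over 55% in size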
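A 48-hour cytotoxicity screen used HT-1080-NT cells plated 2 hours before compound delivery. ATP-based CellTiter-Glo luminescence measured viability, normalized to DMSO and no-cell controls.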
SW480 rerep: induces DNA re-replication in SW480 colon adenocarcinoma cells. SW480 DNA re-replication, Hoechst DNA content imaging, 48 h. Potency, µM (highest dose often 46.1 µM), inactives show at the highest dose re-replication activation, hits mostly activators. hit rate 1.8% among 340,000. AID 624297; also: % of control where 0% means no effect; nearly all actives have a fitted effect of over 55% in size
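DNA re-replication was detected as more nuclei of elevated Hoechst intensity after 48 hr exposure to compound (23 nL pinned per well of 250 cells).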
KB-V1 MDR tox: kills drug-selected multidrug resistant KB-V1 cells; hit rate 3.4% among 400,000; Potency, µM (titrated, usually from 46.1 µM), hits mostly cytotoxic; KB-V1 MDR cells viability, CellTiter-Glo, 72 h; also: % is scaled to controls: 0 for no effect and ±100 for the full control effect; nearly all actives have a fitted effect of over 60% in size
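Potencies derive from concentration-effect curves fitted to normalized luminescence (CellTiter-Glo) of KB-V1 cells treated for 72 h at 37 degrees C in phenol-red-free DMEM containing 10% FBS.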
HT1080 IDH1KD tx: kills HT-1080 cells with IDH1 knockdown; HT-1080 IDH1 knockdown viability, ATP luminescence, 48 h; Potency, µM (top dose mostly 46.1 µM), for the others: at the highest dose activity, negative = toxicity, usual class: cytotoxic; hit rate 2% among 360,000;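 also: 0% = DMSO wells and -100% = cell-free medium wells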
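Knockdown cells (IDH1KD HT-1080) received compounds 2 h after plating at 750 cells/well and were kept 48 h at 37 °C in 5% FBS RPMI. A CellTiter-Glo luminescence read gave % activity for curve fitting.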
MCF10A rereplic: induces DNA re-replication in MCF 10a normal breast cells; MCF 10A DNA re-replication, Hoechst nuclear intensity, 48 h; Potency, µM (titrated, usually from 46.1 µM), without a hit: at the top dose activity, positive = re-replication, usual class: activators; hit rate 2.9% among 350,000; AID 624296; also: % of control where 0% means no effect; nearly all actives have a fitted effect of over 50% in size
Active calls of the source: *; i = inactive; ? = inconclusive; / = no result shown; [ ] = dose if it differs, or a comment. Calls follow the shape of the dose curve; as a rule, active = well fitted curve in the direction sought with a large enough effect; inconclusive = small, poorly fitted or top-dose-only effect, or another doubt; inactive = no such curve, though single readings can be large; an effect the other way counts as inactive or inconclusive. Potency is read from the fitted curve at half-maximal effect.

SMILES	KB-3-1 cytotox	HT1080NT lethal	SW480 rerep	KB-V1 MDR tox	HT1080 IDH1KD tx	MCF10A rereplic
O=C(CSc1nc(-c2ccccc2)c(-c2ccccc2)[nH]1)NCc1ccco1	?	?	12µM*	10µM*	?	15µM*
Cc1cccc(C)c1Nc1nnc(SCc2nc3ccccc3s2)s1	i	-2%	4%	16µM*	-2%	?
C(=C\c1ccccc1)/CN1CCN(C(c2cc3ccccc3o2)c2nnnn2C2CCCC2)CC1 (configuration not stated)	?	16%	/	i	12%	/
CCOc1ccc(-c2[nH]ncc2-c2ccccc2)c(O)c1	i	-1%	-1%	i	-6%	-2%
COc1ccccc1CNC(=O)COC(=O)Cc1c(Cl)cccc1Cl	i	9%	-20%	?	2%	9%
CC(C)c1ccccc1OCC(=O)NCC(c1cccs1)N1CCOCC1 (configuration not stated)	i	-12%	-5%	18µM*	-20%	2%
COC(=O)C1=C(C)NC(=S)NC1c1ccc(-c2ccccc2C(=O)OC)o1 (configuration not stated)	i	-3%	7%	?	-10%	?
Cc1nc2ccccc2n1CC(=O)N/N=C\C=C\c1ccccc1	i	9%	-2%	21µM*	-3%	3%
CCOc1ccc2c(c1)c(=O)c(S(=O)(=O)c1ccc(C)cc1)cn2CC(=O)Nc1ccc(C)cc1	i	/	/	i	/	/
Cc1cc(-n2c(C)nc3ccccc3c2=O)ccc1NC(=O)c1ccc([N+](=O)[O-])cc1	i	/	/	i	/	/
CCOc1ccccc1CN(Cc1ccco1)S(=O)(=O)c1ccc(-n2cnnn2)c(OC)c1	?	?	8.2µM*	?	?	?
c1ccc(CSc2nnc(SCc3ccccn3)s2)nc1	i	19%	4%	16µM*	9%	13%
CCOC(=O)c1ccc(NC(=O)CSc2nc3c(c(=O)[nH]2)CN(Cc2ccccc2)CC3)cc1	i	/	/	?	/	/
CCOC12NC(=O)CC(=O)N1C(c1ccccc1)=CS2 (configuration not stated)	i	4%	-1%	i	12%	13%
Cc1nc(-c2ccc(S(=O)(=O)Nc3ccc(C)c(N(C)C)c3)cc2)co1	18µM*	/	/	?	/	/
Cc1cc(C(=O)CSc2nnc(-c3ccccc3)n2C)c(C)n1C	i	-2%	-8%	7.3µM*	17%	-1%
COC(=O)c1c[nH]n2c(=O)c(Cc3ccc(F)cc3Cl)c(C)nc12	i	?	-8%	16µM*	?	3%
COc1ccc(Cl)cc1Nc1nc(NCCO)nc(N2CCCC2)n1	i	?	-4%	i	?	18%
CCOC(=O)C1(C)NC(c2cccs2)C2C(=O)N(c3ccc(OC)cc3)C(=O)C21 (configuration not stated)	i	15%	?	i	10%	18µM*
CCCCCCCN(CCCCCCC)c1ccc(/C=C/c2ccnc3ccccc23)cc1	i	/	/	?	/	/
